Only some compounds are listed: those with a hit (about 10% of all), similar ones and a draw of the others.
RORgamma inh = blocks mouse ROR gamma transcriptional activity. P51450. Drosophila S2 Gal4-RORgamma UAS-luciferase reporter, 20 h. hit rate 5.4% among 310,000. AID 2551. Potency, µM (series often up to 53.6 µM), inactives show at the highest dose activity change, negative = inhibition, hits mostly inhibitors; note: % is set by controls: 0 for no effect and ±100 for the full control effect; nearly all actives have a fitted effect of over 60% in size
Target sequence (P51450 whole entry, looked up, the tested form may be a part): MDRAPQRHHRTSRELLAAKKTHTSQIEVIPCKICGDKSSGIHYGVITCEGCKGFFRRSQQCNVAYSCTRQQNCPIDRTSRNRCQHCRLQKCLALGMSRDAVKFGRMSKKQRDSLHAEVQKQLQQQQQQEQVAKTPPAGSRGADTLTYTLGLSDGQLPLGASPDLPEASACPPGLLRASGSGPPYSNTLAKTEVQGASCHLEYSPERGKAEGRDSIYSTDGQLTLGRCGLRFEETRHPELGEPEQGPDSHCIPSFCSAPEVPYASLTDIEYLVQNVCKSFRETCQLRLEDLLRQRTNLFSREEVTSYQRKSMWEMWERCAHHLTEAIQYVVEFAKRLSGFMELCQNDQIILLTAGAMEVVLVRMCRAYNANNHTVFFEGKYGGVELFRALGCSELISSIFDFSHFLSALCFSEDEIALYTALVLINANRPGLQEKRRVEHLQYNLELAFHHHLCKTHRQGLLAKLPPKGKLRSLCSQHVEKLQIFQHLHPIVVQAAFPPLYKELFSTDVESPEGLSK
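Drosophila Schneider cells stably carrying a metallothionein-driven Gal4 DBD–ROR gamma fusion and a UAS-Photinus luciferase reporter were exposed to compound for 1 hr, then induced with copper sulfate (700 uM final) for 20 hr at ambient temperature before luminescence reading.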
ELG1 DNA repair = ELG1-dependent DNA repair inhibition; HEK293T ELG1-luciferase reporter, luminescence, 16 h; DNA damage induced by 5-fluorouridine; Potency, µM (highest dose often 46.1 µM), without a hit: at the highest dose activity change, negative = inhibition, most hits filed as inhibitors; hit rate 2.3% among 330,000; note: % is set by controls: 0 for no effect and ±100 for the full control effect; nearly all actives have a fitted effect of over 55% in size
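DMSO vehicle served as the neutral condition. Each well held 2,000 cells given 5-fluorouridine plus compound; after 16 hr at 37 °C/5% CO2, ONE-Glo was added and luciferase measured 30 min later.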
SW480 rerep = induces DNA re-replication in SW480 colon adenocarcinoma cells | SW480 DNA re-replication, Hoechst DNA content imaging, 48 h | hit rate 1.8% among 340,000 | Potency, µM (highest dose often 46.1 µM), inactives show at the top dose re-replication activation, hits mostly activators; note: % of control where 0% means no effect; nearly all actives have a fitted effect of over 55% in size
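Compounds, transferred as 23 nL by pin tool, were incubated with cells for 48 hr; DNA content per nucleus was then quantified by Hoechst staining and fluorescence plate imaging.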
MCF10A rereplic = DNA re-replication induction in MCF 10a cells | MCF 10A DNA re-replication, Hoechst nuclear intensity, 48 h | Potency, µM (doses to about 46.1 µM), without a hit: top-dose activity, positive = re-replication, actives largely listed as activators | hit rate 2.9% among 350,000 | AID 624296; note: % of control where 0% means no effect; nearly all actives have a fitted effect of over 50% in size
Gal4-VP16 FLuc = counter-screen for ROR gamma inhibitors: Gal4-VP16 reporter; AID 2546; Potency, µM (top dose mostly 53.6 µM), for inactives: at the highest dose activity, negative = inhibition, actives largely listed as inhibitors; Drosophila S2 Gal4-VP16 UAS-luciferase, luminescence, 20 h; hit rate 3.5% among 310,000;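 note: Gal4-VP16 expression switched on by copper sulfate through the metallothionein promoter; % is set by controls: 0 for no effect and ±100 for the full control effect; nearly all actives have a fitted effect of over 50% in size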
Starred values were filed as active, the others as inactive; ? = inconclusive; . = no result given; [ ] = another dose, or the depositor's remark. Calls come from the whole dose curve; as a rule, active = well fitted curve in the direction sought with a large enough effect; inconclusive = small, poorly fitted or top-dose-only effect, or another doubt; inactive = no such curve, though single readings can be large; an effect the other way counts as inactive or inconclusive. Potency is the fitted concentration of half-maximal effect.

SMILES	RORgamma inh	ELG1 DNA repair	SW480 rerep	MCF10A rereplic	Gal4-VP16 FLuc
CCN(CC)S(=O)(=O)c1cc(C(=O)OCC(=O)Nc2ccc(-c3nc4ccc(C)cc4s3)cc2)ccc1F	12.6µM*	?	2.9%	3.1%	8.91µM*
CC(=O)c1cccc(NC(=O)/C=C/c2ccc(S(=O)(=O)N3CCOCC3)cc2)c1	.	23.1µM*	-15.6%	1.4%	.
Cn1c(=O)c2c(SCC(=O)N3CCCC3)nc(-c3ccccc3)nc2n(C)c1=O	-5.7%	2.4%	-21.1%	-27.5%	-12.6%
CCCCNCCS(=O)(=O)NCc1ccc(OC)cc1	.	.	2.5%	-8.7%	.
CCOc1ccc(OCCC(=O)N(CCOC)c2c(N)n(Cc3ccccc3)c(=O)[nH]c2=O)cc1	.	.	-2.3%	0.9%	.
COc1ccc(-c2nnc(SC)o2)c(OC)c1	1.5%	?	-5.9%	0.4%	-6.7%
Cc1ccc2[nH]c(=O)c3cc(C(=O)N(C)c4ccc(C)c(C)c4)sc3c2c1	-0.5%	?	14.6µM*	4.11µM*	-5.9%
COc1ccc(CCN(C)C2CC(=O)N(c3ccccc3)C2=O)cc1OC (centres undefined)	?	?	-19.1%	7.4%	15.8µM*
CCN1CCC(O)(C(C(=O)O)c2ccccc2)CC1 (centres undefined)	.	.	15.4%	5.2%	.
O=c1[nH]c(CN2CCN(c3ccccc3Cl)CC2)nc2ccsc12	-15.9%	-7.3%	-5.0%	4.1%	-0.2%
CCOc1ccc(S(=O)(=O)c2cn(C)c3cc(OC)c(OC)cc3c2=O)cc1	2.7%	0.8%	1.7%	0.5%	1.5%
C=CC[C@H](CC(=O)NCCO)C(=O)N[C@@H](COC(=O)[C@H](CC=C)CC(=O)OC(C)(C)C)Cc1ccccc1	.	5.3%	-7.1%	-10.4%	.
O=C(Cc1cccc2ccccc12)NNC(=O)Nc1cccc(Cl)c1	?	1.3%	0.2%	?	?
COc1cc(C(=O)N2CCN=C2c2ccccc2)cc(OC)c1OC	5.8%	12.5%	2.5%	-0.6%	0.2%
O=C(Nc1ccc(OC(F)F)cc1)c1cc(S(=O)(=O)N2CCCCC2)ccc1N1CCOCC1	.	-10.9%	6.3%	-4.5%	.
COc1ccc(N/C=C/c2nc(SC)nnc2C)cc1	-15.5%	-25.9%	14.6µM*	?	-8.9%
COc1ccc(-c2nsc3c(N4CCCCC4C)ncnc23)cc1 (centres undefined)	0.282µM*	?	18.8%	?	?
Cc1ccc(C2=CC(c3ccccc3)n3ncnc3N2)cc1 (centres undefined)	.	.	?	10.9%	.
N#C/C(=N/Nc1ccccc1[N+](=O)[O-])C(N)=S	5.5%	-27.2%	-2.8%	4.4%	-18.1%
CC(C)(C)c1ccc(S(=O)(=O)N2CCCCC2)cc1	18.4%	-1.7%	-1.4%	-4.0%	-18.1%
Cc1ccccc1CNc1ccc(C(CC(N)=O)NC(=O)c2ccc(Br)cc2)cc1[N+](=O)[O-] (centres undefined)	22.0%	-24.0%	?	10.3µM*	5.6%
CCN(CC)CCOc1ccc(C(O)(Cc2ccc(Cl)cc2)c2ccc(C)cc2)cc1 (centres undefined)	?	.	?	9.44µM*	?
CN(C(=O)c1cccc(NC(=O)Cc2ccc(NC(=O)C3CCCN(C(=O)C4CC4)C3)cc2)c1)C1CCCCC1 (centres undefined)	.	.	2.59µM*	10.4%	.
Cc1cc(C)n(CC(=O)N2c3ccccc3Sc3ccccc32)n1	7.08µM*	5.9%	1.1%[9.22 µM]	-2.4%	-29.6%
CN(Cc1ccccc1)C(=O)c1ccc([N+](=O)[O-])o1	-44.7%	-10.7%	6.51µM*	16.4µM*	?
SMILES	RORgamma inh	ELG1 DNA repair	SW480 rerep	MCF10A rereplic	Gal4-VP16 FLuc
Cc1ccc(/C=C2/SC(=S)N(CCCC(=O)Nc3ccc(O)cc3)C2=O)cc1	0.398µM*	16.0%	?	?	?
Cc1ccc(S(=O)(=O)N2CCOCC2)cc1C(=O)NCCN1C(=O)S/C(=C\c2ccccc2Cl)C1=O	?	20.6µM*	0.2%	8.1%	-10.4%
COC(=O)c1nn(-c2c(C)n(C)n(-c3ccccc3)c2=O)cc1O	3.6%	-1.4%	5.0%	4.11µM*	-2.8%
Nc1ncc(-c2ccccc2)c(-c2ccc(OCc3ccccc3)cc2O)n1	40.2%	0.0%	?	20.6µM*	-10.4%
CNc1ccnc(-c2ccccc2C)n1	-4.3%	.	.	.	-8.6%
Cc1nn(-c2ccccc2)c(Cl)c1/C=N/Nc1nc2ccccc2n1C	1.12µM*	?	?	?	3.55µM*
COc1ccc(-c2cnc(N)nc2-c2ccc(OC)cc2O)cc1	27.8%	23.1µM*	0.1%	15.3%	-2.5%
O=C(NCCN1CCOCC1)C1CCN(c2ncnc3c2sc2cccc(F)c23)CC1	1.8%	?	-10.6%	0.1%	14.1µM*
O=S(=O)(Nc1ccccn1)c1cccc(S(=O)(=O)c2ccc(Br)cc2)c1	42.2%	4.5%	-29.1%	-40.4%	-1.0%
COCCCn1c(C(=O)NCCC2=CCCCC2)cc2c(=O)n3ccccc3nc21	-7.1%	6.3%	?	-1.8%	-3.8%
COc1ccc(OCc2cc(/C=N\NC(=O)c3ccccc3)ccc2OC)cc1	?	?	14.6µM*	8.2µM*	?
COC(=O)C1=C(C)N(c2ccc(S(N)(=O)=O)cc2)C(=O)C1	-6.4%	17.4%	1.0%	-3.4%	-10.0%
CC(C)(C)c1ccc(-c2cc(N)n[nH]2)cc1	2.2%	?	?	-8.7%	-1.5%
Cc1nn2c(NCc3ccccn3)c3c(nc2c1-c1ccccc1)CCC3	0.1µM*	10.3µM*	?	-11.4%	0.562µM*
O=C(c1cc2sccc2n1Cc1ccccc1)N1CCN(c2nc3ccccc3s2)CC1	-25.9%	-10.3%	2.7%	2.4%	10µM*
O=C(CCN1C(=O)C2CCCCC2C1=O)Nc1cc([N+](=O)[O-])ccc1Cl (centres undefined)	.	0.0%	-0.5%	-10.3%	.
O=c1nc2c(-c3cccc(Br)c3)n[nH]n2c2ccccc12	17.9%	?	0.5%	?	?
CCOC(=O)c1ccc(CNC(=O)CSc2nc(NC(=O)c3ccccc3)c3c(C)c(C)oc3n2)cc1	2.2%	14.6µM*	-1.4%	-1.1%	1.0%
Cn1c(N)c(C(C[N+](=O)[O-])c2c(F)cccc2Cl)c(=O)n(C)c1=O (centres undefined)	?	?	16.4µM*	?	?
CS(=O)(=O)N(Cc1ccc(F)cc1)Cc1nc2ccccc2c(=O)[nH]1	-13.7%	-3.5%	8.5%	0.0%	1.1%
Cc1ccc(SCc2ccc(C(=O)Nc3cccc([N+](=O)[O-])c3)cc2)cc1	-31.5%	20.7%	8.2µM*	4.11µM*	?
CSc1ncccc1C(=O)Nc1nccs1	10µM*	13.9%	-1.7%	-0.4%	-15.8%
O=C(Nc1ccccc1)Nc1cc(OCC(F)(F)F)cc(OCC(F)(F)F)c1	?	?	15.1%	20.6µM*	15.8µM*
CC(=O)c1c(N2CCN(C)CC2)nc(=S)n(Cc2ccccc2)c1C	-1.4%	3.0%	?	-1.3%	-3.7%
